HT1080-NT tox = kills 2HG-producing HT-1080-NT fibrosarcoma cells | HT-1080-NT fibrosarcoma viability, CellTiter-Glo ATP luminescence, 48 h | Potency, µM (series often up to 46.1 µM), for inactives: at the top dose activity, negative = less viability, actives largely listed as cytotoxic | 360,000 tested, 1.6% active | AID 686970;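 note: NT is the 2HG producing partner of a matched IDH1 knockdown line; 0% = DMSO-treated cells and -100% = media-only wells without cells; nearly all actives have a fitted effect of over 55% in size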
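HT-1080-NT; 750 cells/well; 5% FBS RPMI; 48 h compound, 37 degrees C; CellTiter-Glo luminescence; curve fitting and curve-class assignment.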
HT1080 IDH1KD tx = toxicity to HT-1080 IDH1 knockdown cells (counter line); 360,000 tested, 2% active; Potency, µM (highest dose often 46.1 µM), inactives show at the top dose activity, negative = toxicity, hits mostly cytotoxic; AID 686971; HT-1080 IDH1 knockdown viability, ATP luminescence, 48 h;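 note: 0% = DMSO wells and -100% = cell-free medium wells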
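HT-1080-IDH1KD cells (IDH1 knocked down), 750/well in RPMI with 5% FBS, treated with compound 48 h at 37 degrees C. Viability by CellTiter-Glo luminescence, normalised to DMSO and no-cell wells; concentration-response curves classed.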
KB-V1 cytotox = KB-V1 MDR subline cytotoxicity; 400,000 tested, 3.4% active; Potency, µM (highest dose often 46.1 µM), most hits filed as cytotoxic; KB-V1 MDR cells viability, CellTiter-Glo, 72 h; AID 1347076; note: nearly all actives have a fitted effect of over 60% in size
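Cytotoxicity toward P-gp-expressing KB-V1 cells was determined as loss of CellTiter-Glo luminescence after 72 h at 37 degrees C. Compounds were tested in quantitative HTS format across a concentration range, with curves fitted to normalized data.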
TDP1 cell noCPT = qHTS for Inhibitors of human tyrosyl-DNA phosphodiesterase 1 (TDP1): qHTS in cells in absence of CPT; DT40 Tdp1-/- hTDP1 cells, no CPT, ATP luminescence, 48 h; 420,000 tested, 15% active; Potency, µM (doses to about 46.2 µM), for the others: top-dose activity change, negative = growth inhibition, actives largely listed as inhibitors; AID 686978, 2013; note: nearly all actives have a fitted effect of over 55% in size
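Growth kinetics read by CellTiter-Glo luminescence after ≥48 hr at 37 °C. Cells: DT40 Tdp1-/- stably carrying human TDP1, 400 per well, compound exposure in the absence of CPT (DMSO vehicle).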
TDP1 cell CPT = DT40-hTDP1 cell growth loss with CPT; chicken DT40 Tdp1-/-;hTDP1 cells + 20 nM CPT, ATP luminescence, 48 h; Potency, µM (titrated, usually from 46.2 µM), for inactives: top-dose activity change, negative = growth inhibition, usual class: inhibitors; 420,000 tested, 12% active; AID 686979; note: nearly all actives have a fitted effect of over 55% in size
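Chicken DT40 Tdp1-/- cells complemented with human TDP1, 400 cells/well, exposed to compounds plus 20 nM camptothecin for at least 48 h at 37 C; viability read as ATP content by CellTiter-Glo luminescence.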
KB-3-1 cytotox = KB-3-1 parental cell cytotoxicity; KB-3-1 viability, CellTiter-Glo ATP luminescence, 72 h; Potency, µM (titrated, usually from 46.1 µM), hits mostly cytotoxic; AID 1347075; 400,000 tested, 1.4% active; note: nearly all actives have a fitted effect of over 60% in size
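Cytotoxicity measured as CellTiter-Glo luminescence after 72 h at 37 C. Compound titrations were pinned onto drug-naive KB-3-1 parental adenocarcinoma cells grown in DMEM with 10% FBS, and normalized data fitted to concentration-response curves.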
Numbers without * were called inactive; i = inactive; ? = inconclusive; . = not tested or not shown; [ ] = another dose, or the depositor's remark. The list is not random: actives were taken first. Their share in the collection is about 19%. Calls come from the whole dose curve; as a rule, active = well fitted curve in the direction sought with a large enough effect; inconclusive = small, poorly fitted or top-dose-only effect, or another doubt; inactive = no such curve, though single readings can be large; an effect the other way counts as inactive or inconclusive. Unless noted, % is set by controls: 0 for no effect and ±100 for the full control effect; potency is the fitted concentration of half-maximal effect.

SMILES	HT1080-NT tox	HT1080 IDH1KD tx	KB-V1 cytotox	TDP1 cell noCPT	TDP1 cell CPT	KB-3-1 cytotox
COc1cc(CNc2ccc(N3CCOCC3)cc2)cc(Br)c1OC	-1%	-1%	i	16µM*	?	i
Cc1ccc(S(=O)(=O)N2CCCC(C(=O)NCCC(C)C)C2)cc1 (stereo unspecified)	-8%	-18%	?	-30%	1%	i
Cc1ccc2c(c1)c1c(n2CC(O)Cn2ccnc2C)C(=O)CCC1 (stereo unspecified)	-16%	-3%	i	?	?	i
CCOC(=O)c1cc(OC(=O)c2ccccc2F)n(-c2ccccc2)n1	.	.	i	.	.	i
Cc1ccccc1-c1noc(-c2ccc(NCC3CCCO3)c([N+](=O)[O-])c2)n1 (stereo unspecified)	.	.	i	2.1µM*	3.3µM*	i
CC(C)N1CCC(C)(C(=O)Nc2cccc3c2CCCC3)C1 (stereo unspecified)	7%	22%	i	-23%	-15%	i
CCOC(=O)[C@]12CCCC=C1N(Cc1ccccc1)C(=O)[C@H](CC(=O)N1CCN(C(=O)c3ccco3)CC1)C2	-1%	3%	i	-17%	?	i
COCCNC(=O)CN1C(=O)c2cccnc2Sc2ccccc21	.	.	i	-20%	-28%	i
COc1ccc(N(C)C(=O)c2oc(=O)c3ccccc3c2-c2ccc(C)cc2)c(OC)c1	-18%	?	?	16µM*	21µM*	i
CC1(C)C[C@@H]2C[C@@](C)(CN2C(=O)c2ccccc2)C1	1%	1%	i	15µM*	?	i
CC(=O)N1c2c(cc(Br)cc2S(=O)(=O)Nc2c(C)n(C)n(-c3ccccc3)c2=O)CC1C (stereo unspecified)	15%	14%	i	-13%	-1%	i
CCN(/N=C/C=C/c1ccccc1)c1cc(=O)n(C)c(=O)[nH]1	-3%	3%	i	-62%	1.5µM*	i
C=CCC[C@@H](Cc1ccc(F)cc1)C(=O)OC[C@H](Cc1c[nH]c2ccccc12)NC(=O)[C@@H](CC=C)CC(=O)N[C@H](CO)Cc1ccccc1	-20%	-27%	?	?	?	i
CCCCCCCNC(=O)C1(CC2CC(c3ccccc3)=NO2)CCN(C(=O)c2ccccc2)CC1 (stereo unspecified)	-14%	-5%	i	16µM*	?	i
O=C(CSc1nc2ccccc2c(=O)[nH]1)Nc1ccccc1N1CCOCC1	-11%	-7%	?	-25%	-27%	i
O=C(Nc1nc2ccccc2[nH]1)c1ccc(Br)o1	?	?	?	15µM*	?	i
O=C(N/C(=C/c1cccs1)C(=O)N1CCOCC1)c1cccs1	1%	7%	i	6%	7%	i
COc1ccccc1CNc1ncnc2cc(OC)c(OC)cc12	0%	-7%	i	23µM*	21µM*	i
O=C(NCCc1ccc(F)cc1)C1CCC(=O)N(CC2CCCCC2)C1 (stereo unspecified)	-2%	3%	?	-29%	-27%	i
CCc1nnc(NC(=S)Nc2ccccc2)s1	11%	15%	i	-69%	5.8µM*	i
COc1ccc(/C=C2\SC(=N)N(c3nccs3)C2=O)cc1OC	?	?	i	5.8µM*	13µM*	?
O=C(NCc1ccccn1)c1ccccc1OCc1ccc(Cl)cc1Cl	0%[9.24 µM]	-3%	i	?	?	i
